Test results published in PubChem BioAssay (Tox21).
Values joined by “and” are separate entries in the source; they are usually repeats but may differ in a detail not shown here. Equal entries are not always repeated. Records with an inconclusive call do not appear. A call without a number means that no potency is given here. Active and inactive are the calls of the source. Calls come from the whole dose curve; as a rule, active = well fitted cell-killing curve with a large enough effect in the repeat runs; inconclusive = weak or mixed curves, or effect the other way; inactive = flat fitted curve, though single readings scatter.

test: Human pregnane X receptor (PXR) small molecule agonists, qHTS cell viability counter screen (AID 1346977); conditions: PXR-Luc HepG2 viability, CellTiter-Fluor, 24 h; series mostly up to 92.4 µM; activity change, negative = cytotoxicity: at the top concentration; note: nearly all actives have a fitted effect of over 50% in size
Excerpt: U.S. Tox21 Program National Center for Advancing Translational Sciences [NCATS] NIH Chemical Genomics Center [NCGC] U.S. Environmental Protection Agency [EPA] National Institutes of Environmental Health Sciences [NIEHS] National Toxicology Program [NTP] U.S. Food and Drug Administration [FDA] Tox21 Assay Overview: The human pregnane X receptor (hPXR) regulates the expression of several drug metabolizing enzymes and induction of these proteins is a major mechanism for developing drug resistance in cancer. One such key enzyme catalyzing the drug metabolism is cytochrome P450 3A4 (CYP3A4). Changes in CYP3A4 expression affect drug metabolism, thereby reducing the therapeutic efficacy and altering toxicological response to a drug and which finally causes adverse drug interaction. To screen Tox21 libraries for compounds that activate hPXR-mediated CYP3A4 gene expression, PXR-Luc HepG2 cells were used. Also cytotoxicity of the compounds was tested in parallel by measuring the cell viability using CellTiter-Fluor assay system in the same wells.
Tox21 Assay Protocol Summary: PXR-Luc HepG2 cells were dispensed at 2,000 per well in 5uL of assay medium containing 5% charcoal-stripped FBS into white solid bottom 1536-well plates (Corning Life Sciences, Corning, NY) using a Multidrop Combi (Thermo Scientific, Waltham, MA) dispenser. The assay plates were incubated at 37 C and 5% CO2 for 5hr, and then 23nL of compounds dissolved in DMSO and positive control were transferred using a Pintool station (Wako, San Diego, CA). The assay plates were incubated at 37C and 5% CO2 for 24hr. For cytotoxicity read, after 23hr incubation at 37C, 1uL CellTiter-Fluor reagent (Promega Corporation, Madison, WI) was added to each well of the assay plates using Flying Reagent Dispenser (FRD, Aurora Discovery, San Diego, CA). After 1hr incubation at 37C and 5% CO2, the fluorescence signal was quantified using a ViewLux plate reader (PerkinElmer, Shelton, CT).
Potency is the fitted concentration of half-maximal effect.

SMILES | Potency | activity change, negative = cytotoxicity
CC(=O)CC(=O)N(C)C | inactive | –
CCCCCCC(=O)O | – | 2.07% (inactive)
Cc1ccc(Cl)cc1 | inactive | –
O=C(O)Cc1c[nH]c2ccccc12 | inactive | –
O=C(Cl)c1ccc(C(=O)Cl)cc1 | inactive | –
CCCCCCCCCCCC(=O)N(C)CC(=O)O | inactive | –
COCN(COC)c1nc(N(COC)COC)nc(N(COC)COC)n1 | inactive | –
CC(=O)OC/C=C(\C)CCC=C(C)C | inactive | –
CC(C)c1ccc(C(C)C)cc1 | inactive | –
CC1=CC(=O)CC(C)(C)C1 | inactive | –
CCCCCCCC(=O)O | inactive | –
OC[C@H]1O[C@@H](Oc2ccc(O)cc2)[C@H](O)[C@@H](O)[C@@H]1O | inactive | –
c1cnc2c(c1)ccc1cccnc12 | 1.26 µM (active) | –
Brc1ccc(Oc2ccc(Br)cc2)cc1 | inactive | –
CCCCCCCCO | inactive | –
CCOC(=O)c1ccc(O)cc1 | inactive | –
CN1CCCC1=O | inactive | –
CC(=O)Nc1ccc(CC(=O)O)cc1 | inactive | –
C=CC(=O)NCOCCCC | inactive | –
CCCCC(CC)COC(=O)c1ccc(C(=O)OCC(CC)CCCC)cc1 (stereo not given) | inactive | –

SMILES | Potency | activity change, negative = cytotoxicity
CC(CN1c2ccccc2Sc2ccccc21)N(C)C (stereo not given) | 44.7 µM (active) and 48.6 µM (active) | –
CC1(C)C(=O)N(Cl)C(=O)N1Cl | inactive | –
Cc1ccncc1 | inactive | –
COC(=O)OC | inactive | –
CC1(C)[C@@H](O[C@H]2O[C@H](C(=O)O)[C@@H](O)[C@H](O)[C@H]2O[C@@H]2O[C@H](C(=O)O)[C@@H](O)[C@H](O)[C@H]2O)CC[C@]2(C)[C@H]3C(=O)C=C4[C@@H]5C[C@@](C)(C(=O)O)CC[C@]5(C)CC[C@@]4(C)[C@]3(C)CC[C@@H]12 | inactive | –
Clc1cccc(Cl)c1NC1=NCCN1 | inactive | –
CC(C)(C)NC[C@H](O)COc1nsnc1N1CCOCC1 | inactive | –
Cc1ccccc1Cl | inactive | –
CC/C(C)=N/O | inactive | –
OCC(O)CS (stereo not given) | inactive | –
O=C(NCC1CCCCN1)c1cc(OCC(F)(F)F)ccc1OCC(F)(F)F (stereo not given) | 60 µM (active) | –
CC(C)=CCC/C(C)=C/C=O | inactive | –
CCCCCCCCCCCCCC(=O)O | inactive | –
CCc1cccc(O)c1 | inactive | –
CC(=O)c1nccs1 | inactive | –
CS(=O)(=O)c1ccc(Cl)cc1 | inactive | –
COC(=O)/C=C\C(=O)OC | inactive | –
CC(=O)C(C)C | inactive | –
CC(=O)OC(C)(C)C1CC=C(C)CC1 (stereo not given) | inactive | –
Cc1ccc([N+](=O)[O-])cc1N | inactive | –
